Bioassay records as filed in PubChem.
Shown are actives, neighbours in structure and some others; about 4.8% of the full set was active somewhere.
DAX1 inh-1: inhibits human nuclear receptor DAX1. P51843. HEK293 Gal4-DAX1 luciferase reporter, luminescence. inhibition, % at 6.75 µM. hit rate 0.99% among 340,000. AID 504766;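 active means inhibition above the mean over all tested compounds plus 3 SD, cut at about 4.2% in these data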;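 further: 0% = DAX1-transfected cells with DMSO and 100% = empty-vector control cells with DMSO; inhibition shows as a rise in luminescence from relieved DAX1 repression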
Target sequence (P51843 207-470 limits assumed): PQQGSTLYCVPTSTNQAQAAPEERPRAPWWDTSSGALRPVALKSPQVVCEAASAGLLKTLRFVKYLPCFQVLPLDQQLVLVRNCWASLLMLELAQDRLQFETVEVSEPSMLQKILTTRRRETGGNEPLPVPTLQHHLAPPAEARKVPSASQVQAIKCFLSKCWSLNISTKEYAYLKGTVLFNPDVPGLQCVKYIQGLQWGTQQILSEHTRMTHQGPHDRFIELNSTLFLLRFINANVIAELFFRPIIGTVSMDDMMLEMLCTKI
DAX1 inh-2: DAX1 (NR0B1) inhibition, primary screen; HEK293T StAR-luciferase reporter, SF-1/DAX-1 repression relief; hit rate 1.1% among 370,000; AID 652010; inhibition, % at 6.8 µM;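 active means inhibition above the mean over all tested compounds plus 3 SD, cut at about 3.6% in these data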;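 further: 0% = DAX-1 cells with DMSO and 100% = cells lacking DAX-1 with DMSO; higher inhibition means more luminescence from relief of DAX-1 repression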
hgDAF-12 ag: agonists of H. glycines DAF-12 nuclear receptor | AID 687014 | HEK293 GAL4-hgDAF12 UAS-luciferase reporter, agonist luminescence; normalized to butyrate control | hit rate 1.8% among 370,000 | activation, % at 6.8 µM;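 active means activation above a cutoff set at the mean of all screened compounds plus 3 SD, cut at about 10% in these data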;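 further: 0% = DMSO wells and 100% = sodium butyrate wells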
ssDAF12 agonist: S. stercoralis DAF-12 activation, primary screen. HEK293 ssDAF-12/GRIP1 lit1-tk-luc reporter, luminescence; % of 3 µM dafachronic acid response. activation, % at 6.8 µM. hit rate 1% among 370,000;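 active means activation above the mean over all tested compounds plus 3 SD, cut at about 0.9% in these data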;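 further: 0% = DMSO-only wells and 100% = 3 µM delta7-dafachronic acid wells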
SMARCA2 act: activators of SMARCA2 function; hit rate 1% among 370,000; activation, % at 9.1 µM; MG213 cells, MMTV-luciferase reporter, dexamethasone, overnight; in the data active means activation above about 7.8%;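 further: 0% = vehicle wells and 100% = reference activator wells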
hcDAF12 agonist: activators of H. contortus DAF-12 nuclear receptor. HEK293 hcDAF-12 lit1-tk-luc reporter, luminescence; 0% DMSO, 100% Δ7-dafachronic acid. activation, % at 6.8 µM. hit rate 1.4% among 370,000. AID 652067;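 active means activation above the mean of all tested compounds plus 3 SD, cut at about 5.5% in these data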;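 further: 100% = response to 3 µM Δ7-dafachronic acid high control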
hgDAF12 conf: hgDAF-12 agonism, confirmation assay; shares compounds with hgDAF-12 ag; HEK293 GAL4-hgDAF12 luciferase reporter, agonist mode; percent of butyrate response; activation, % at 6.8 µM; hit rate 80% among 3,300; AID 743050;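 active means mean activation over triplicate wells above the hit cutoff derived from the earlier primary screen, cut at about 11% in these data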;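 further: 0% = DMSO low control and 100% = 2 mM sodium butyrate high control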
LXR ag 2: LXR-beta agonism as DAF-12 counter-screen; AID 743051; activation, % at 6.8 µM; 3,300 tested, under 10 active; HEK293 Gal4-LXR luciferase reporter, 24 h; shares compounds with hgDAF-12 ag;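 active means mean activation of the triplicate above a set limit carried over from the primary screen, none filed active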
Numbers without * were called inactive; x = no result given.

SMILES	DAX1 inh-1	DAX1 inh-2	hgDAF-12 ag	ssDAF12 agonist	SMARCA2 act	hcDAF12 agonist	hgDAF12 conf	LXR ag 2
[N-]=[N+]=CC(=O)CCCN1C(=O)c2ccccc2C1=O	-1.4	-0.4	-0.4	-0.4	-0.7	-1.2	x	x
CC1(C(=O)OCC(=O)c2c[nH]c3ccccc23)CC1(Cl)Cl (stereo not given)	1.5	1.6	14.2*	1.6*	7.7	5.4	15.2*	0.5
CC(C)CCNC(=O)c1cc(S(=O)(=O)N2CCC3(CC2)OCCO3)ccc1F	-0.9	0.0	-3.8	-1.6	0.9	-2.0	x	x
Cc1cc(C)c2sc(N)nc2c1	-0.8	-1.1	13.9*	-1.5	-4.6	-1.8	0.7	0.0
O=C(/C(=C(\[O-])c1ccccc1)[n+]1ccc2ccccc2c1)c1ccc([N+](=O)[O-])cc1	-0.1	0.4	0.7	-0.2	-2.2	4.5	x	x
O=C(Nc1ccccc1)c1ccc(CSc2ncccn2)cc1	1.4	2.8	15.9*	0.0	5.9	3.6	16.8*	0.9
COc1ccccc1N1CCN(c2ccc3ccccc3n2)CC1	2.0	2.5	14.4*	-0.3	4.4	6.0*	14.8*	1.1
O=S(=O)(N/N=C\C=C\c1ccccc1)c1ccc(Br)cc1	0.7	0.8	-0.2	-0.8	-0.6	-0.5	x	x
CC(=O)c1ccc(NC(=O)C2CCCN2S(=O)(=O)c2ccc(F)cc2)cc1 (stereo not given)	-1.0	-0.5	2.4	-1.8	-1.2	-3.2	x	x
Cn1c(=O)[nH]c(=O)c2c1nc(NCCCO)n2Cc1ccc(F)cc1	1.5	0.3	-0.4	-1.4	-0.4	-1.3	x	x
Clc1cccc(CN2CCC(Cc3ccccc3)CC2)c1	-0.1	0.0	0.6	-1.4	-4.0	0.7	x	x
Cc1ccc(-c2cc(-c3nnc(SCC(=O)Nc4nccs4)n3N)[nH]n2)cc1	x	2.2	13.3*	-0.5	2.0	3.5	10.4*	0.5
CC1(C)COC(Cc2ccccc2)=N1	2.4	0.4	5.4	-1.0	5.2	0.9	x	x
Cc1ccc(-c2nc(NC(=O)c3nn(C)cc3[N+](=O)[O-])sc2C)cc1C	-3.0	-2.1	-10.2	-1.9	-10.5	-4.1	x	x
CCOc1ccccc1NC(=O)CSc1nc2ccccc2nc1N1CCOCC1	1.1	0.1	-1.9	0.3	-2.6	2.6	x	x
O=C(NC1CCCC1)c1cc(-c2cccs2)on1	4.7*	2.5	47.4*	0.4	1.4	6.1*	42.7*	0.8
C/C(=N/NC(=O)c1cc(C2CC2)[nH]n1)c1cccs1	-1.8	3.8*	14.8*	0.0	5.3	5.7*	8.9	1.0
COc1ccc(-c2ccc3c(=O)cc(-c4ccsc4)oc3c2)cn1	-0.2	0.5	-0.6	-0.8	1.5	-1.3	x	x
COc1cccc(NC(=O)NC2(C(=O)N3CCC(O)CC3)CCCCC2)c1	1.1	-0.2	-0.5	-0.8	2.0	1.2	x	x
O=C(Nc1ccc(F)c(Cl)c1)c1nsc(Cl)c1Cl	4.2	2.4	13.5*	0.7	4.0	4.3	15.8*	0.8
N/C(=N\OC(=O)c1cccc([N+](=O)[O-])c1)c1ccccn1	3.8	1.3	14.8*	0.9*	4.0	5.8*	12.8*	0.6
O=C(Nc1ccc2c(c1)OCO2)c1cc(C2CCCN(C(=O)CCc3ccccc3)C2)on1 (stereo not given)	x	1.5	2.7	-1.7	-2.2	0.0	x	x
O=C(/C=C/c1ccccc1)NCCC1=CCCCC1	0.5	1.9	14.1*	-1.1	6.4	-1.3	12.0*	0.7
Cc1cccc(NC(=O)Cc2ccc(-c3ccccc3)cc2)n1	0.5	0.6	1.9	0.3	-1.2	-1.5	x	x
CCCCN1CCc2c(c3ccccc3n2Cc2ccccc2)C1	-0.8	0.6	1.8	-1.3	-1.2	0.1	x	x
COc1ccc(-c2cn3nc(SCC(=O)NC4CCCCC4)ccc3n2)cc1	1.6	2.1	14.9*	0.1	6.4	3.8	15.1*	0.8
C/C(=N/NS(=O)(=O)c1ccc(Br)cc1)c1c[nH]c2ccccc12	1.4	0.7	1.0	-0.5	-1.9	-0.3	x	x
